Measurements reported in PubChem BioAssay (NCATS).
Inconclusive results are not listed. Calls of active or inactive are those of the source. The call rests on the fitted dose curve; in most records, active means well fitted curve in the direction sought with a large enough effect; inconclusive means small, poorly fitted or top-dose-only effect, or another doubt; inactive means no such curve, though single readings can be large; an effect the other way counts as inactive or inconclusive.

How the values were obtained:
HACAT = assay: qHTS assay to identify novel small-molecules to repurpose for Merkel cell carcinoma treatment (AID 1296009); conditions: MCC and control cell lines, CellTiter-Glo viability, 72 h; at 44.8 µM (top of the series) unless noted; further: nearly all actives have a fitted effect of over 60% in size
Outline: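 Luminescence from CellTiter-Glo, read 10 min after addition at room temperature, reported viability following a 72 hr, 37 degree celsius treatment with NPC or MIPE compounds in titration; values normalized to plate controls.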

C33A = assay: Primary qHTS to identify gynecologic anti-cancer compounds using libraries of approved drugs and bioactive compounds (AID 1345084); conditions: Gynecologic cancer cell panel viability, ATPlite luminescence, 48 h; series mostly up to 57.5 µM; further: nearly all actives have a fitted effect of over 55% in size
Outline: (§1)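 Luminescence from the ATPlite ATP-monitoring reagent indicates viable cell number; lower signal means cytotoxicity. Cells received compound 16 h after seeding and were exposed for 48 h across five concentrations.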

CAOV3 = assay: as above; conditions: Gynecologic cancer cell panel viability, ATPlite luminescence, 48 h; series mostly up to 57.5 µM
Outline: as §1

CASKI = assay: as above; conditions: Gynecologic cancer cell panel viability, ATPlite luminescence, 48 h; series mostly up to 57.5 µM
Outline: as §1

Es-2 = assay: as above; conditions: Gynecologic cancer cell panel viability, ATPlite luminescence, 48 h; series mostly up to 57.5 µM
Outline: as §1

HeLa = assay: as above; conditions: Gynecologic cancer cell panel viability, ATPlite luminescence, 48 h; series mostly up to 57.5 µM
Outline: as §1

Hek293T = assay: as above; conditions: Gynecologic cancer cell panel viability, ATPlite luminescence, 48 h, control line for the selectivity index; series mostly up to 57.5 µM
Outline: as §1

JEG-3 = assay: as above; conditions: Gynecologic cancer cell panel viability, ATPlite luminescence, 48 h; series mostly up to 57.5 µM
Outline: as §1

OV90 = assay: as above; conditions: Gynecologic cancer cell panel viability, ATPlite luminescence, 48 h; series mostly up to 57.5 µM
Outline: as §1

PA-1 = assay: as above; conditions: Gynecologic cancer cell panel viability, ATPlite luminescence, 48 h; series mostly up to 57.5 µM
Outline: as §1

SKOV3 = assay: as above; conditions: Gynecologic cancer cell panel viability, ATPlite luminescence, 48 h; series mostly up to 57.5 µM
Outline: as §1

Tov-21-G = assay: as above; conditions: Gynecologic cancer cell panel viability, ATPlite luminescence, 48 h; series mostly up to 57.5 µM
Outline: as §1

Tov112D = assay: as above; conditions: Gynecologic cancer cell panel viability, ATPlite luminescence, 48 h; series mostly up to 57.5 µM
Outline: as §1

Measured: Potency

CSCC1OC(n2cnc3c(=O)[nH]cnc32)C(O)C1O (centres undefined)
inactive: HACAT | C33A | CAOV3 | CASKI | Es-2 | HeLa | Hek293T | JEG-3 | OV90 | PA-1 | SKOV3 | Tov-21-G | Tov112D

CC1CCC2C(C)(C)[C@H](O)CC[C@]2(C)C12Cc1c(O)cc3c(c1O2)CN(C(CCC(=O)O)C(=O)O)C3=O (some centres undefined)
inactive: HACAT inactive [at 17.4 µM] | C33A | CAOV3 | CASKI | Es-2 | HeLa | Hek293T | JEG-3 | OV90 | PA-1 | SKOV3 | Tov-21-G | Tov112D

O=C(NCCN1CCCC1)c1cc(-c2ccc(CN3CCOCC3)cc2)nc2ccc(F)cc12
inactive: HACAT inactive [at 17.4 µM] | C33A | CAOV3 | CASKI | Es-2 | HeLa | Hek293T | JEG-3 | OV90 | PA-1 | SKOV3 | Tov-21-G | Tov112D

CC[C@@H](C)[C@H](N)C(=O)N1Cc2ccccc2C1
inactive: HACAT | C33A | CAOV3 | CASKI | Es-2 | HeLa | Hek293T | JEG-3 | OV90 | PA-1 | SKOV3 | Tov-21-G | Tov112D

COc1cccc(Cn2ncc3c4sc(S(C)=O)cc4n(C)c3c2=O)c1 (centres undefined)
inactive: HACAT | C33A | CAOV3 | CASKI | Es-2 | HeLa | Hek293T | JEG-3 | OV90 | PA-1 | SKOV3 | Tov-21-G | Tov112D

CC1=CC(=O)CC(C)(C)C1CO[C@@H]1O[C@H](CO)[C@@H](O)[C@H](O)[C@H]1O (some centres undefined)
inactive: HACAT | C33A | CAOV3 | CASKI | Es-2 | HeLa | Hek293T | JEG-3 | OV90 | PA-1 | SKOV3 | Tov-21-G | Tov112D

COc1cc(C(=O)OC[C@@]2(O)CO[C@@H](O[C@H]3[C@H](Oc4ccc(O)cc4)O[C@H](CO)[C@@H](O)[C@@H]3O)[C@@H]2O)cc(OC)c1O
inactive: HACAT inactive [at 17.4 µM] | C33A | CAOV3 | CASKI | Es-2 | HeLa | Hek293T | JEG-3 | OV90 | PA-1 | SKOV3 | Tov-21-G | Tov112D

COC(=O)C1=CO[C@@H](O[C@@H]2O[C@H](CO)[C@@H](O)[C@H](O)[C@H]2O)[C@@H]2C(CO)=CC[C@H]12
inactive: HACAT | C33A | CAOV3 | CASKI | Es-2 | HeLa | Hek293T | JEG-3 | OV90 | PA-1 | SKOV3 | Tov-21-G | Tov112D

C=C1CCC(OC(C)=O)C2(C)CC3OC(=O)C(C)=C3CC12 (centres undefined)
inactive: HACAT | C33A | CAOV3 | CASKI | Es-2 | HeLa | Hek293T | JEG-3 | OV90 | PA-1 | SKOV3 | Tov-21-G | Tov112D

COc1c2cc(c(O)c1OC)CCCCC(O)CCc1ccc(O)c-2c1 (centres undefined)
inactive: HACAT | C33A | CAOV3 | CASKI | Es-2 | HeLa | Hek293T | JEG-3 | OV90 | PA-1 | SKOV3 | Tov-21-G | Tov112D

C[C@H]1CCN2C[C@]34C[C@@]5(C(=O)Nc6c5ccc5c6OC=CC(C)(C)O5)C(C)(C)C3C[C@]12C(=O)N4C (some centres undefined)
inactive: HACAT inactive [at 17.4 µM] | C33A | CAOV3 | CASKI | Es-2 | HeLa | Hek293T | JEG-3 | OV90 | PA-1 | SKOV3 | Tov-21-G | Tov112D

CC1(C)C(=O)N2c3ccccc3C(O)(CC(C(=O)O)n3cnc4ccccc4c3=O)C2N1O (centres undefined)
inactive: HACAT inactive [at 17.4 µM] | C33A | CAOV3 | CASKI | Es-2 | HeLa | Hek293T | JEG-3 | OV90 | PA-1 | SKOV3 | Tov-21-G | Tov112D

CC1(C)CC[C@]2(C(=O)O)CC[C@]3(C)C(=CCC4[C@@]5(C)C[C@@H](O)[C@H](O)[C@@](C)(CO)C5CC[C@]43C)C2C1 (some centres undefined)
inactive: HACAT inactive [at 17.4 µM] | C33A | CAOV3 | CASKI | Es-2 | HeLa | Hek293T | JEG-3 | OV90 | PA-1 | SKOV3 | Tov-21-G | Tov112D
